Measured values published in PubChem BioAssay AID1159580 (chemical genetic matrix, 2015).
About 2,000 (36%) of roughly 5,500 compounds were called active. Roughly 18% stayed inconclusive and do not appear here. Cut-off read from the data, not from the text of the source: active = normalized growth mostly below about 0.91 (no sharp cut-off); inconclusive = no clear call, values can overlap the other calls; inactive = mostly above about 0.92. The list shows a part of the results.

Assay: chemical genetic growth profiling, strain panel (AID 1159580);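 note: tested at 20 µM; growth read once vehicle control cultures reached saturation at 30 °C; 1 = growth at the plate median or of vehicle wells; lower values mean less growth of the strain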
Details: growth OD

Measured: normalized growth

COC1=CC(=O)OC(CCc2ccc(OC)c(OC)c2)C1 (stereo unspecified)
inactive: S. cerevisiae deletion strains, locus YAL013W, strain DEP1, hits give low values 0.988 | S. cerevisiae deletion strains, locus YBR021W, strain FUR4, hits give low values 0.991 | S. cerevisiae deletion strains, locus YBR229C, strain ROT2, hits give low values 1.01 | S. cerevisiae deletion strains, locus YCL029C, strain bik1, hits give low values 1.03 | S. cerevisiae deletion strains, locus YDL035C, strain GPR1, hits give low values 1.01 | S. cerevisiae deletion strains, locus YDL074C, strain BRE1, hits give low values 1.02 | S. cerevisiae deletion strains, locus YDL101C, strain DUN1, hits give low values 1.01 | S. cerevisiae deletion strains, locus YDL134C, strain PPH21, hits give low values 1 | S. cerevisiae deletion strains, locus YDL185W, strain tfp1, hits give low values 1.02 | S. cerevisiae deletion strains, locus YDL192W, strain arf1, hits give low values 1.02 | S. cerevisiae deletion strains, locus YDR101C, strain arx1, hits give low values 1.01 | S. cerevisiae deletion strains, locus YDR150W, strain NUM1, hits give low values 1.01 | S. cerevisiae deletion strains, locus YDR162C, strain NBP2, hits give low values 1.01 | S. cerevisiae deletion strains, locus YDR318W, strain mcm21, hits give low values 1.01 | S. cerevisiae deletion strains, locus YDR388W, hits give low values 1.01 | S. cerevisiae deletion strains, locus YDR502C, strain sam2, hits give low values 1.01 | S. cerevisiae deletion strains, locus YEL061C, strain CIN8, hits give low values 1.01 | S. cerevisiae deletion strains, locus YER110C, hits give low values 1.02 | S. cerevisiae deletion strains, locus YER155C, strain BEM2, hits give low values 1.01 | S. cerevisiae deletion strains, locus YER167W, strain BCK2, hits give low values 1.02 | S. cerevisiae deletion strains, locus YGL078C, strain dbp3, hits give low values 1.02 | S. cerevisiae deletion strains, locus YGL086W, strain mad1, hits give low values 1.02 | S. cerevisiae deletion strains, locus YGL248W, strain PDE1, hits give low values 1.01 | S. cerevisiae deletion strains, locus YGR078C, strain PAC10, hits give low values 1.01 | S. cerevisiae deletion strains, locus YGR135W, strain pre9, hits give low values 1.01 | S. cerevisiae deletion strains, locus YGR229C, strain SMI1, hits give low values 1 | S. cerevisiae deletion strains, locus YGR252W, strain gcn5, hits give low values 1 | S. cerevisiae deletion strains, locus YHR030C, strain SLT2, hits give low values 1.01 | S. cerevisiae deletion strains, locus YHR079C, strain IRE1 (second series), hits give low values 1.01 | S. cerevisiae deletion strains, locus YHR094C, strain hxt1, hits give low values 1.01 | S. cerevisiae deletion strains, locus YHR129C, strain ARP1, hits give low values 1.01 | S. cerevisiae deletion strains, locus YHR200W, strain rpn10, hits give low values 1.01 | S. cerevisiae deletion strains, locus YIL066C, strain RNR3, hits give low values 1 | S. cerevisiae deletion strains, locus YIL073C, strain SPO22, hits give low values 1.07 | S. cerevisiae deletion strains, locus YIL125W, strain kgd1, hits give low values 1.02 | S. cerevisiae deletion strains, locus YIR030C, strain dcg1, hits give low values 1.01 | S. cerevisiae deletion strains, locus YJL095W, strain BCK1, hits give low values 1.02 | S. cerevisiae deletion strains, locus YJL134W, strain LCB3, hits give low values 1 | S. cerevisiae deletion strains, locus YJL168C, strain set2, hits give low values 1 | S. cerevisiae deletion strains, locus YJL187C, strain SWE1 (second series), hits give low values 1.01 | S. cerevisiae deletion strains, locus YJR043C, strain POL32, hits give low values 1.02 | S. cerevisiae deletion strains, locus YJR075W, strain HOC1, hits give low values 1.02 | S. cerevisiae deletion strains, locus YKL009W, strain mrt4, hits give low values 1.03 | S. cerevisiae deletion strains, locus YKL068W, hits give low values 1.01 | S. cerevisiae deletion strains, locus YKL085W, strain MDH1 (second series), hits give low values 1.01 | S. cerevisiae deletion strains, locus YKL085W, strain MDH1, hits give low values 1.01 | S. cerevisiae deletion strains, locus YKL190W, strain CNB1, hits give low values 1.01 | S. cerevisiae deletion strains, locus YKR001C, strain vps1, hits give low values 1.04 | S. cerevisiae deletion strains, locus YLR039C, strain RIC1, hits give low values 1.07 | S. cerevisiae deletion strains, locus YLR058C, strain SHM2, hits give low values 1.01 | S. cerevisiae deletion strains, locus YLR102C, strain apc9, hits give low values 1.01 | S. cerevisiae deletion strains, locus YLR262C, strain YPT6, hits give low values 1.07 | S. cerevisiae deletion strains, locus YLR268W, strain sec22, hits give low values 1.01 | S. cerevisiae deletion strains, locus YLR330W, strain CHS5, hits give low values 1.01 | S. cerevisiae deletion strains, locus YLR342W, strain FKS1 (second series), hits give low values 1.01 | S. cerevisiae deletion strains, locus YLR371W, strain rom2, hits give low values 1.01 | S. cerevisiae deletion strains, locus YLR418C, strain cdc73, hits give low values 1.01 | S. cerevisiae deletion strains, locus YML016C, strain PPZ1, hits give low values 1.01 | S. cerevisiae deletion strains, locus YML032C, strain rad52, hits give low values 1.04 | S. cerevisiae deletion strains, locus YML124C, strain tub3, hits give low values 1.02 | S. cerevisiae deletion strains, locus YMR078C, strain ctf18, hits give low values 1.02 | S. cerevisiae deletion strains, locus YMR223W, strain ubp8, hits give low values 1.02 | S. cerevisiae deletion strains, locus YMR263W, strain SAP30, hits give low values 1.01 | S. cerevisiae deletion strains, locus YMR307W, strain GAS1, hits give low values 1.03 | S. cerevisiae deletion strains, locus YNL067W, strain RPL9B, hits give low values 1.01 | S. cerevisiae deletion strains, locus YNL128W, strain TEP1, hits give low values 1.01 | S. cerevisiae deletion strains, locus YNL153C, strain GIM3, hits give low values 1.01 | S. cerevisiae deletion strains, locus YNL233W, strain BNI4, hits give low values 1 | S. cerevisiae deletion strains, locus YNL250W, strain rad50, hits give low values 1.01 | S. cerevisiae deletion strains, locus YNL271C, strain bni1, hits give low values 1.01 | S. cerevisiae deletion strains, locus YNL298W, strain CLA4, hits give low values 1.02 | S. cerevisiae deletion strains, locus YNL307C, strain MCK1, hits give low values 1.01 | S. cerevisiae deletion strains, locus YNL322C, strain KRE1, hits give low values 1.01 | S. cerevisiae deletion strains, locus YNR052C, strain pop2, hits give low values 1.02 | S. cerevisiae deletion strains, locus YOL006C, strain TOP1, hits give low values 1.09 | S. cerevisiae deletion strains, locus YOL012C, strain htz1 1.25 | S. cerevisiae deletion strains, locus YOL147C, strain pex11, hits give low values 1.01 | S. cerevisiae deletion strains, locus YOR061W, strain CKA2, hits give low values 1.01 | S. cerevisiae deletion strains, locus YOR069W, strain VPS5, hits give low values 1 | S. cerevisiae deletion strains, locus YOR136W, strain idh2, hits give low values 1.02 | S. cerevisiae deletion strains, locus YOR144C, strain elg1, hits give low values 1.02 | S. cerevisiae deletion strains, locus YOR184W, strain ser1, hits give low values 1.03 | S. cerevisiae deletion strains, locus YOR316C, strain cot1, hits give low values 1.02 | S. cerevisiae deletion strains, locus YPL055C, strain LGE1, hits give low values 1.02 | S. cerevisiae deletion strains, locus YPL241C, strain CIN2, hits give low values 1 | S. cerevisiae deletion strains, locus YPR119W, strain clb2, hits give low values 1.01 | S. cerevisiae deletion strains, locus YPR141C, strain kar3, hits give low values 1.03 | S. cerevisiae deletion strains, locus YPR163C, strain tif3, hits give low values 1.02 | S. cerevisiae deletion strains, locus YPR167C, strain met16, hits give low values 1.02 | S. cerevisiae deletion strains, strain wtn01, hits give low values 1.01 | S. cerevisiae strains, strain wild type, hits give low values 0.999
